# Screen size: about 52,000 compounds; about 4,300 (8.3%) were called active. The list comes from a sample in which actives are over-represented; it also holds similar structures and randomly drawn compounds. Values without a mark were called inactive. Rule as the data show it: active = survival mostly below about 52% (no sharp cut-off); inactive = mostly above about 56%.
# System: DeltatarO mutant
# Experiment: growth inhibition of S. aureus wild type versus tarO mutant, primary screen, teichoic acid synthesis inhibitors, RN4220, OD600 (AID 463173)
# Conditions: OD600, 18 h, hits give low values, screened at 18.75 µg/mL (by protocol)
row,SMILES,survival
1,N=Nc1c(O)n(CC(=O)Nc2ccccc2)c2ccccc12,87%
2,Cc1ccc(NC(=O)NCc2ccc3c(c2)CCN3C(=O)c2ccccc2)c(Cl)c1,82%
3,O=C(c1cc(-c2cccc(Cl)c2)on1)N1CCCCC1,46% (active)
4,O=C(Cn1ncc2c3ccccc3n(Cc3ccc(Cl)cc3)c2c1=O)NCCC1=CCCCC1,89%
5,COc1ccc(CCNC(=O)c2ccc3c(c2)N(Cc2ccc(F)cc2)C(=O)c2ccccc2S3(=O)=O)cc1OC,104%
6,CC(C)c1ccccc1Oc1c(C(F)(F)F)oc2c(CN3CCN(C)CC3)c(O)ccc2c1=O,49%
7,O=C(O)CCC(=O)N1CCN(Cc2ccc3c(c2)OCO3)CC1,75%
8,CCOc1ccc(NC(=O)C2CCC(N3C(=O)C4CC=CCC4C3=O)CC2)cc1 (configuration not stated),77%
9,COC(=O)c1cc2oc3ccccc3c2n1Cc1nc(-c2ccc(Cl)cc2)oc1C,91%
10,CCCN(CCC)CCCNC(=O)Cn1ncc2c3ccccc3n(Cc3ccccc3F)c2c1=O,129%
11,CCC1=Nc2cc(C(=O)NC3CCCC3)ccc2Sc2ccc(Br)cc21,44% (active)
12,CCOc1ccc(-c2cc(C(=O)N3CCN(c4cc(Cl)ccc4C)CC3)c3ccccc3n2)cc1,58%
13,Cc1cccc(CCNC(=O)c2nn(C)c3c2CSc2ccccc2-3)c1,77%
14,CCOC(=O)c1[nH]c(C)c(CCC(=O)Nc2cc(Cl)ccc2C)c1C,73%
15,COc1ccc(NC(=O)C(Cc2c[nH]c3ccccc23)NC(=O)OC(C)(C)C)cc1 (configuration not stated),48%
16,CC(=O)Nc1ccccc1-c1nc2ccccc2n(CC(=O)Nc2ccc(C)c(Cl)c2)c1=O,101%
17,CCC(=O)OC1CSc2nc3ccccc3n2C1 (configuration not stated),76%
18,O=S(=O)(Nc1nc2n(n1)C(c1ccccc1)C=C(c1ccc(Cl)cc1)N2)c1ccccc1 (configuration not stated),47% (active)
19,Cc1ccccc1CN1CCCN(CC(=O)Nc2c(C)cccc2C)S1(=O)=O,93%
20,CCOC(=O)C1=C(CS(=O)(=O)c2ccc(F)cc2)NC(=O)NC1c1ccc(OCC)c(OC)c1 (configuration not stated),119%
21,Cc1ccc(C(CC(=O)Nc2ccc(F)c(Cl)c2)N2Cc3ccccc3C2=O)cc1 (configuration not stated),88%
22,C=CCN1C(=O)C2(C(C#N)=C(N)Oc3n[nH]c(COC)c32)c2ccccc21 (configuration not stated),109%
23,O=C(Cc1ccc(F)cc1)N1CCC(c2nc3c(nnn3Cc3ccc(F)cc3)c(=O)[nH]2)CC1,66%

row,SMILES,survival
1,CCOc1ccc(S(=O)(=O)NCCc2csc(-c3ccc(Cl)cc3)n2)cc1,91%
2,CCc1ccc(NC(=O)C2CCN(c3nnc(-n4c(C)ccc4C)s3)CC2)cc1,79%
3,FC(F)(F)c1nnc2c3ccccc3c(Cl)nn12,95%
4,Cc1cccc(Cc2c(C)nc3nc(SCc4ccccc4F)nn3c2C)c1,84%
5,Cc1nn(C(=O)c2ccccc2)c(C)c1Sc1ccc(Cl)cc1,10% (active)
6,COc1cccc(C(=O)c2cn(CC(=O)Nc3cccc(C)c3C)c3nc(C)ccc3c2=O)c1,67%
7,CC(CCc1ccccc1)NC(=O)Cn1c(=O)nc(-c2ccccc2)c2cc(Cl)ccc21 (configuration not stated),80%
8,Cc1ccc2oc(-c3ccc(C)c(NC(=O)/C=C/c4ccc(Cl)cc4)c3)nc2c1,90%
9,Cc1ccc(OC(=O)c2cc(-c3ccc4c(c3)OCCO4)on2)c(C)c1,-2% (active)
10,O=C1CCCc2cc(S(=O)(=O)NCC3CCC(C(=O)Nc4ccccc4F)CC3)ccc2N1 (configuration not stated),93%
11,Cc1cn2c(=O)c(S(=O)(=O)NCc3ccccc3Cl)c(C)nc2s1,66%
12,CCS(=O)(=O)NCCc1csc2nc(-c3ccc(C)cc3)nn12,83%
13,CC1CCN(C(=O)Cn2c(SCC(=O)NC(C)(C)C)nc3ccccc32)CC1,92%
14,COc1ccc2c(c1)c1c(c(=O)n(Cc3ccccc3)c(=O)n1CC(=O)Nc1ccc(C)cc1C)n2C,-2% (active)
15,COc1ccccc1CNC(=O)c1ccc2c(c1)N(Cc1cc(C)ccc1C)C(=O)c1ccccc1S2,68%
16,CCOc1cc(/C=C(\C#N)C(=O)Nc2ccc(OC)cc2)ccc1OCc1cc(=O)n2nc(CC)sc2n1,55% (active)
17,CC1CCN(C(=O)Cn2c(SCC(=O)Nc3ccc(F)cc3)nc3ccccc32)CC1,96%
18,COc1ccc(S(=O)(=O)N(C)C2CCCCC2)cc1,85%
19,CC(=O)Nc1nonc1-c1nnc(SCC(=O)Nc2ccc(C)c(Cl)c2)n1C,60% (active)
20,Cc1ccc(Cn2c(=O)n(-c3ccc(C)cc3)c(=O)c3c2c2cc(C)ccc2n3C)cc1,52% (active)
21,COc1ccc(N2CCN(Cc3nc4c(c(=O)[nH]c(=O)n4C)n3Cc3ccc(C)cc3)CC2)cc1,113%
22,COc1ccc(/C=C/c2nc3ccccc3c(=O)n2-c2cccc(C(F)(F)F)c2)cc1,91%
23,COc1ccc(CNC(=O)c2cc3cc4ccc(C)cc4nc3o2)cc1,74%

row,SMILES,survival
1,Cc1ccc2c(c1)c(=O)c1ccccc1n2CCCC(=O)Nc1ccc(Cl)cc1C,45% (active)
2,COc1cccc(CNC(=O)c2ccc3c(=O)n4nc(Nc5ccccc5)sc4nc3c2)c1,88%
3,CCOc1ccc(NC(=O)CN(c2ccc(C)cc2)S(=O)(=O)c2cccs2)cc1,83%
4,CCOC(=O)c1cc(C)n(CC2CCC(C(=O)Nc3ccccc3OC)CC2)c1C (configuration not stated),107%
5,COc1ccc(CC(=O)NC2CCN(CC(=O)c3ccc(F)cc3)CC2)cc1OC,108%
6,O=C1CC(c2nc3ccccc3[nH]2)CN1c1cccc(Cl)c1 (configuration not stated),81%
7,COC(=O)c1ccc(-n2c(/C=C/c3cc(OC)c(OC)c(OC)c3)nc3cc(Cl)ccc3c2=O)cc1,80%
8,CCCC(=O)N(c1ccc2oc3c(c2c1)CCCC3)S(=O)(=O)c1cc(C)ccc1C,35% (active)
9,CC(=O)c1ccc(S(=O)(=O)Nc2ccc(-c3cn4c(C)csc4n3)cc2)cc1,-5% (active)
10,CCOC(=O)c1cccc(NC(=O)c2cnn(-c3ccccc3)c2-n2cccc2)c1,80%
11,CCOC(=O)c1nnc2c(-c3ccc(Cl)cc3)c(C)nn2c1C,49%
12,CN1C(=O)Cc2cc(S(=O)(=O)N3CCN(c4ccccc4F)CC3)ccc21,107%
13,Cc1ccc(CNc2nc(-c3ccco3)nn2S(C)(=O)=O)cc1,113%
14,O=C(Nc1ccc(Cl)cc1)c1cc2nc(-c3ccc4c(c3)OCO4)cc(C(F)(F)F)n2n1,83%
15,COCCCn1c(=N)c(S(=O)(=O)c2ccccc2)cc2c(=O)n3cc(C)ccc3nc21,68%
16,Cc1ccccc1-c1nc2scc(CCNC(=O)C(=O)Nc3ccc(F)cc3F)n2n1,-2% (active)
17,Cc1cccc(C)c1NC(=O)C(c1ccccc1)N(Cc1ccco1)C(=O)Cn1nnc2ccccc21 (configuration not stated),74%
18,CCOC(=O)C1CCCN(C(=O)c2ccccc2NC(=O)c2nsc3ccccc23)C1 (configuration not stated),130%
19,COc1ccc(NC(=O)Cn2ccn(-c3ccccc3)c(=O)c2=O)cc1,52%
20,CCOc1ccc(CNC(=O)CCc2c(C)nn(-c3ccc(N4CCOCC4)nn3)c2C)cc1,72%
21,COC(=O)c1c(NC(=O)c2nc(SCc3ccccc3C)ncc2Cl)sc2c1CCCC2,111%
22,Cc1ccc(SCC(=O)Nc2ccc3oc(-c4ccccc4F)nc3c2)cc1,57% (active)
23,CCN1CCCC1CNCC(=O)NC1(C)C2CCC(C2)C1(C)C (configuration not stated),100%

row,SMILES,survival
1,COc1ccccc1NC(=O)C1=C(C)Nc2nc(SCc3cc(C)ccc3C)nn2C1c1ccccc1 (configuration not stated),116%
2,CCOc1ccc(NC(=O)N2CCC(CN3CCCCCC3)CC2)cc1,115%
3,CCN(CC)C(=O)c1sc2c(c1C)c(=O)n(CCc1ccccc1)c(=O)n2Cc1ccc(F)cc1Cl,89%
4,COc1ccccc1NC(=O)N1CC=C(c2c[nH]c3ccccc23)CC1,42% (active)
5,O=S(=O)(c1cccc(Cl)c1)n1c(/C=C/c2ccccc2Cl)nc2ccccc21,68%
6,COc1ccc(-c2csc(-c3c(N)c(C(=O)c4ccc(OC)c(OC)c4)n4ccccc34)n2)cc1,75%
7,CCOCCCn1c(SCC(=O)NCc2ccccc2)nc2c(sc3ccccc32)c1=O,-5% (active)
8,CCS(=O)(=O)N1CCc2cc(C(=O)Nc3cccc(C)c3C)ccc21,80%
9,O=C(CSc1c2c(nc3ccc(Cl)cc13)CCCC2)N1CCCCC1,22% (active)
10,COc1ccc(NC(=O)CCn2c(=O)c3cccn3c3ccccc32)c(OC)c1,47% (active)
11,COc1ccccc1CNC(=O)CN1C(=O)CCCc2ccccc21,94%
12,Cc1cc(NC(=O)c2cccnc2)cc(-c2nc3cc(Cl)ccc3o2)c1O,140%
13,CCOC(=O)c1cnn(-c2ccc(C(=O)Nc3cccc(C(C)=O)c3)cc2)c1N,55%
14,CC1(C)c2ssc(=S)c2-c2ccccc2N1C(=O)CSC#N,106%
15,CCOC(=O)c1cccc(-n2nnc3c(sc4nc(C)c(Br)c(C)c43)c2=O)c1,92%
16,CC(C)NC(=O)c1ccc(NC(=O)N2CCCCc3ccccc32)cc1,70%
17,COc1cc(/C=C/c2nc(C#N)c(NC(C)c3ccccc3)o2)cc(OC)c1OC (configuration not stated),40% (active)
18,CCc1ccc(-c2[nH]nc3nc(-c4ccc(OC)cc4)cc(C(=O)NCCc4ccc(OC)c(OC)c4)c23)cc1,81%
19,CCS(=O)(=O)N1CCC(n2c(C(F)(F)F)nc3cccnc32)CC1,76%
20,Cc1ccc(Cl)cc1NC(=O)CSCc1cnn(-c2ccccc2)c1-n1cccc1,70%
21,COc1cc(CN2CCc3nc(N4CCN(c5ccccc5F)CC4)ncc3C2)ccc1OC(C)C,118%
22,COc1cc(OC)c(C2C=C(c3ccc(C)cc3)Nc3c(C(=O)Nc4ccccc4)cnn32)cc1OC (configuration not stated),48%
23,Cc1ccccc1CSc1nc2cccnc2n1Cc1ccc(C(=O)NCCc2cccs2)cc1,47% (active)

# From PubChem BioAssay AID463173 (ICCB-Longwood Screening Facility, Harvard Medical School, 2010)
